High-throughput results deposited in PubChem BioAssay by National Center for Advancing Translational Sciences (NCATS).
Rows were chosen to be rich in hits. Some 6.4% of all compounds tested hit in one or more screens of this group.
VP16 counter: Gal4-VP16 reporter inhibition counter-screen; Drosophila S2 Gal4-VP16 UAS-luciferase, luminescence, 20 h; Potency, µM (doses to about 53.6 µM), for inactives: at the highest dose activity, negative = inhibition, actives largely listed as inhibitors; hit rate 3.5% among 310,000; AID 2546;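 also: Gal4-VP16 expression switched on by copper sulfate through the metallothionein promoter; nearly all actives have a fitted effect of over 50% in size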
RORg inh: blocks mouse ROR gamma transcriptional activity; P51450; AID 2551; hit rate 5.4% among 310,000; Potency, µM (highest dose often 53.6 µM), without a hit: top-dose activity change, negative = inhibition, most hits filed as inhibitors; Drosophila S2 Gal4-RORgamma UAS-luciferase reporter, 20 h; also: nearly all actives have a fitted effect of over 60% in size
Target sequence (P51450 whole entry, looked up, the tested form may be a part): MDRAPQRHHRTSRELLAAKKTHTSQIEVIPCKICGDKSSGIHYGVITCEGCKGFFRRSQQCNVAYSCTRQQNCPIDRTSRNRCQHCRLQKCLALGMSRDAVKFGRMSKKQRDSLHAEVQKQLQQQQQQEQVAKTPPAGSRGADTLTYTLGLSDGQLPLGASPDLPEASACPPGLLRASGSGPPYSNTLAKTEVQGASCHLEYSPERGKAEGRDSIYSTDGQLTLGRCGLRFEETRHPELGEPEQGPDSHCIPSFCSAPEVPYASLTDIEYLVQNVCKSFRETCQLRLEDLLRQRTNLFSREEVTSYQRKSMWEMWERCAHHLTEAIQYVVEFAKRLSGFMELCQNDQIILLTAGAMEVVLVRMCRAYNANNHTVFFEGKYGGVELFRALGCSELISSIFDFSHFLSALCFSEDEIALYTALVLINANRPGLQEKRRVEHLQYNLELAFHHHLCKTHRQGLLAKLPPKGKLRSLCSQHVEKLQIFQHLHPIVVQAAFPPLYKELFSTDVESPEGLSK
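Using a luciferase readout, inhibitors were identified by reduced reporter activity in Drosophila cells coexpressing a copper-inducible Gal4–ROR gamma fusion and UAS-driven Photinus luciferase, incubated 20 hr after 700 uM copper sulfate.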
Luc counter: counter-screen: inhibitors of Kinase-Glo firefly luciferase; Kinase-Glo luciferase, ATP luminescence, 8 min; hit rate 0.28% among 200,000; Q27757; AID 1379; Potency, µM (doses to about 38.3 µM), without a hit: top-dose activity change, negative = inhibition, actives largely listed as inhibitors; also: nearly all actives have a fitted effect of over 60% in size
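Inhibition of Kinase-Glo luciferase light generation was assessed at 10 uM ATP in pH 7.2 imidazole buffer, with luminescence measured after eight minutes at ambient temperature.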
* hit, by the source's call; ? = inconclusive; . = not tested or not shown; [ ] = remark or other dose. Calls follow the shape of the dose curve; as a rule, active = well fitted curve in the direction sought with a large enough effect; inconclusive = small, poorly fitted or top-dose-only effect, or another doubt; inactive = no such curve, though single readings can be large; an effect the other way counts as inactive or inconclusive. % is scaled to controls: 0 for no effect and ±100 for the full control effect; potency is read from the fitted curve at half-maximal effect.

SMILES	VP16 counter	RORg inh	Luc counter
Cc1cccnc1NC(=S)NC(=O)/C=C/c1ccco1	7.9µM*	2.8µM*	-2%
CN(N)C(=S)NCc1ccccc1	4%	-20%	-5%
O=C(O)c1ccccc1NS(=O)(=O)c1cccc2cccnc12	4%	-17%	4%
CN(C)c1ccc(NC2=C(Cl)C(=O)c3ccccc3C2=O)cc1	?	16µM*	-14%
COc1ccc(NS(=O)(=O)c2cccc(C(=O)N/N=C/c3cn(-c4ccccc4)nc3-c3ccccc3)c2)cc1	2%	?	.
CCOC(=O)C(CS)NCCN[C@@H](CS)C(=O)OCC (stereo partly specified)	-17%	-27%	.
CC(=O)Nc1cccc(C(=O)/C=C/c2ccc(F)cc2)c1	?	13µM*	-1%
O=C(CNS(=O)(=O)c1cccc(Cl)c1)Nc1ccc(-c2nc3ccccc3s2)cc1	2µM*	-35%	5%
CCc1nnc(N/N=C/c2c(C)[nH]c3ccccc23)n1N	-7%[10 µM]	?	4%
CC1=NN(c2ccccc2)C(=O)/C1=C/c1cn(C)c2ccccc12	17%	3%	.
CCCCc1nc(N2CCN(C(=O)c3ccco3)CC2)c(C#N)c2c1CCCC2	?	11%	.
C=CCn1c(=O)c2c(nc3n2CC(C)CN3Cc2ccccc2)n(C)c1=O (stereo unspecified)	6%	1%	.
COc1ccc(CN2CCNC(=O)C2CC(=O)NCc2cn3ccc(C)cc3n2)c(OC)c1 (stereo unspecified)	-6%	21%	2%
CCCC(NC(=O)Cc1c(C)c2c(cc(C)c3c(C)coc32)oc1=O)C(=O)O (stereo unspecified)	-3%	-3%	.
O=C(COC(=O)c1cccs1)c1ccc2c(c1)OCCO2	-4%	-32%	2.5µM*
COc1cccc(C(C)NC(=S)NCc2ccc(Cl)cc2)c1 (stereo unspecified)	?	6.3µM*	2%
Cc1ccc(O)c(C(=O)CC(=O)c2ccccc2Cl)c1	13µM*	7.1µM*	1%
N[C@@H](CSS(=O)(=O)O)C(=O)O	-1%	-7%	1%
CCN=c1scc(-c2cccs2)n1/N=C/c1cc(OC)ccc1O	-12%	-13%[10 µM]	-2%
CCOC(=O)c1[nH]cnc1C(=O)Nc1ccccc1	?	?	0%
Cn1c(=O)[nH]c(=O)c2c1nc(N1CCNCC1)n2Cc1ccccc1	-12%	-5%	.
COc1ccc(C(=O)CSc2nc(C)cc(=O)[nH]2)cc1	.	-40%[0.365 µM]	-1%
Cc1cc(C)cc(OCCNC(=O)CCc2ccccc2)c1	2%	0%[1.91 µM]	.
Cc1ccc2c(-c3ccc([N+](=O)[O-])cc3)cc(=O)[nH]c2c1	2%	30%	.
COc1ccc(C(=O)COc2ccc(C)cc2NC(C)=O)cc1	-13%	?	.
SMILES	VP16 counter	RORg inh	Luc counter
O=C(Nc1nccs1)Oc1ccccc1	0%	6%[10 µM]	-3%
C=C(c1ccccc1Cl)[n+]1ccccc1	-15%	-3%[1.91 µM]	.
Cc1c(Cl)cccc1NC(=S)NCCc1ccc(Cl)cc1	3.2µM*	5.6µM*	.
C=CCn1c(-c2ccoc2C)n[nH]c1=S	?	?	-2%
O=C(CCN1CCN(c2ccccc2)CC1)NNC(=S)Nc1ccccc1Cl	-20%	8.9µM*	1%
CNC(=O)NC(=O)C(C)OC(=O)CCCSc1nc2ccccc2s1 (stereo unspecified)	4.5µM*	7.1µM*	-3%
NCCC(O)C(=O)NC1C[C@@H](N)[C@H](O[C@@H]2OC(CN)C(O)C(O)C2O)C(O)[C@H]1O[C@H]1OC(CO)C(O)C(N)C1O (stereo partly specified)	3%	17%	-9%
Cc1ccccc1C(=O)NC1CCN(C(=O)N(c2ccccc2)c2ccccc2)CC1	0%	11µM*	1%
CCOC(=O)c1c(NC(=O)C(=O)N/N=C/c2ccccc2O)sc2c1CCCCC2	1.3µM*	1µM*	1%
CC(C)CNc1nc(Oc2ccc(=O)[nH]n2)nc(N2CCOCC2)n1	-14%	-22%	0%
COc1cccc(NS(=O)(=O)c2ccc3c(c2)CCN3C(C)=O)c1	16µM*	?	.
C/C(CCC(=O)OC[C@@H]1O[C@H](C#Cc2ccccc2)C=C[C@@H]1Oc1ccc(C)cc1)=N/O[C@@H](C)CN1CCCc2nc(C)c(C)cc21	0%[10 µM]	-4%[10 µM]	.
CN(C)c1ccc(CNc2ncc(Br)cc2Br)cc1	13%	?	-2%
Cc1ccccc1Nc1ncc(C#N)c(N)n1	3%	1%	.
CCC(=O)O[C@]1(C(=O)CCl)[C@@H](C)C[C@H]2[C@@H]3CCC4=CC(=O)C=C[C@]4(C)[C@@]3(F)[C@@H](O)C[C@@]21C	?	11µM*	0%
CC1=NN(C(=O)COc2ccc(C)c(C)c2)C(O)(c2ccccc2)C1 (stereo unspecified)	11µM*	10µM*	3%
Cc1ccn2cc(CC(=O)O)nc2c1	-2%	-12%	1%
COC(=O)c1c(NC(=O)/C=C/C(=O)O)sc(C)c1-c1ccc(C)c(C)c1	-5%	4.5µM*	0%
O=C(NCCc1ccc(Cl)cc1)Nc1ccc(F)cc1	20%[10 µM]	4%	-1%
CCCCS(=O)(=O)/C=C\C=C/S(=O)(=O)CCCC	0.89µM*	0.71µM*	12%
Cc1ccc2nsnc2c1NC(=O)c1ccc([N+](=O)[O-])cc1	?	7.9µM*	0%
CCCCNC(=S)N/N=C/c1cccc(OCC)c1O	13µM*	4.5µM*	.
Cc1ccc(/C=N/NC(=O)CCn2nc(C)cc2C)c(C)c1	3%	-24%	2%
COC(=O)c1ccc(CSc2nc(C)nc3sc(C)c(C)c23)o1	4µM*	?	.
Cc1c(CCCN)c2ccccc2n1Cc1ccccc1	-9%	-29%	0%
SMILES	VP16 counter	RORg inh	Luc counter
COc1ccccc1OCC(=O)Nc1cccc(-c2nnc(-c3ccco3)o2)c1	5%	-2%	-3%
COc1cc2c(cc1OC)C(C)N(C(=O)c1cccs1)CC2 (stereo unspecified)	-19%[10 µM]	-16%	1%
CC(=O)Nc1ccc(S(=O)(=O)N2CCN(Cc3nc4sc(C)c(C)c4c(=O)[nH]3)CC2)cc1	-6%	0%	.
Nc1ccccc1S(=O)(=O)Nc1cccc2cccnc12	2.2µM*	1.6µM*	.
CCOC(=O)C1(CCCc2ccccc2)CCN(C(=O)c2cnn(CC)c2)CC1	-2%	-28%	0%
CCN(C(=O)CN1C(=O)S/C(=C\c2ccccc2OC)C1=O)C1CCS(=O)(=O)C1 (stereo unspecified)	-5%	-20%	.
CSC(=S)NCc1cccnc1	27%	-7%	-2%
CCCCCCCCCCOC(=O)Cn1c(COc2cccc(C)c2)[n+](C)c2ccccc21	11µM*	-85%	.
O=C(Nc1ccccc1)n1ccc(-c2ccc(-n3ccnc3)cc2)n1	3%	17%	-18%
CCC(=O)N1CCN(c2ccc(NC(=S)NC(=O)c3cccc([N+](=O)[O-])c3)cc2)CC1	?	?	2%
CCNC(=S)Nc1ccc2cn[nH]c2c1	-9%	-2%	-4%
COc1cc(CN2CCCCC2C(=O)Nc2ccc(Oc3ccccc3)nc2)ccc1O (stereo unspecified)	?	36%	.
C/C=C/C=C/C(=O)Nc1nccs1	5.6µM*	10µM*	-3%
